JMJD2E inh: qHTS Assay for Inhibitors of Human Jumonji Domain Containing 2E (JMJD2E); Potency, µM (series often up to 57.1 µM), usual class: inhibitors; Lysine-specific demethylase 4E (Homo sapiens), B2RXH2; 230,000 compounds, 1.6% hits; AID 2147, 2009; JMJD2E catalytic domain, FDH-coupled NADH fluorescence (FDH is formaldehyde dehydrogenase); further: nearly all actives have a fitted effect of over 50% in size
Target sequence (B2RXH2 1-337 limits assumed): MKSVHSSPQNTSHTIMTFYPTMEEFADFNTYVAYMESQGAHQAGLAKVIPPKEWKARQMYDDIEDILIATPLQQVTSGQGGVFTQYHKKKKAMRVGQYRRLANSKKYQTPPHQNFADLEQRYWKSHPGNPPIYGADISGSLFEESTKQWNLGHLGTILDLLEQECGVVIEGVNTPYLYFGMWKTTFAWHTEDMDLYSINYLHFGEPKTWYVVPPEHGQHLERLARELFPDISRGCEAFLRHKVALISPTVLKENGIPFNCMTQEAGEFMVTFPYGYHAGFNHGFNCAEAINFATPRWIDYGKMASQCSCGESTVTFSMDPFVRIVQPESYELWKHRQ
HTT aggregate: qHTS Multiplex Assay to Identify Dual Action Probes in a Cell Model of Huntington: Aggregate Formation (GFP) | PC12 HttQ103-GFP aggregates, Acumen cytometry, 40 h | Potency, µM (top dose mostly 46.1 µM), usual class: inhibitors | 220,000 compounds, 1.1% hits | AID 1688, 2009; active means well fitted curve in the direction sought with a large enough effect; inconclusive means small, poorly fitted or top-dose-only effect, or another doubt; inactive means no such curve, though single readings can be large; an effect the other way counts as inactive or inconclusive; further: nearly all actives have a fitted effect of over 60% in size
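PC12 cells with ecdysone-inducible HTT exon1 Q103-GFP, induced by 100 nM tebufenozide, given compounds in a concentration series. GFP aggregates (1–25 um, 6 SD above background) counted in lysates by laser-scanning cytometry, 488 nm excitation.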
HTT ATP protect: qHTS Multiplex Assay to Identify Dual Action Probes in a Cell Model of Huntington: Cytoprotection (ATP); PC12 HTT-Q103 induced, cytoprotection, ATP luminescence, 40 h; Potency, µM (titrated, usually from 56.4 µM), hits mostly activators; 230,000 compounds, 0.14% hits; active means well fitted curve in the direction sought with a large enough effect; inconclusive means small, poorly fitted or top-dose-only effect, or another doubt; inactive means no such curve, though single readings can be large; an effect the other way counts as inactive or inconclusive; further: nearly all actives have a fitted effect of over 45% in size
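PC12 cells stably carrying ecdysone-inducible Htt exon 1 (Q103)–GFP were induced with 100 nM tebufenozide (final) alongside library compounds in a dose series. Cytoprotection was scored as retained ATP by ATPlite luminescence.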
ALDH1A1 inh: qHTS Assay for Inhibitors of Aldehyde Dehydrogenase 1 (ALDH1A1); Aldehyde dehydrogenase 1A1 (Homo sapiens), P00352; Potency, µM (highest dose often 75.3 µM), usual class: inhibitors; 220,000 compounds, 7.3% hits; Purified ALDH1A1, NADH fluorescence, propionaldehyde substrate
LMNA splice mod: qHTS Assay for Modulators of Lamin A Splicing | AID 1487, 2009 | HeLa LMNA splicing GFP/RFP minigene ratio, 48 h | Potency, µM (series often up to 46.1 µM), hits mostly inhibitors | 200,000 compounds, 0.01% hits; active means well fitted inhibition curve with a large enough effect in the signal ratio, with a control signal flat, not every such curve was filed as active; inconclusive means small, poorly fitted or top-dose-only effect, or effect the other way, or a change in a side signal; the % refers to the signal ratio
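Read-out is the ratio of GFP to DsRed2 object intensity, acquired by 488 nm laser-scanning cytometry on HeLa lamin A-EGFP minigene reporter cells. Compound incubation 48 hrs at 37 °C in Opti-MEM with 2% FBS; DMSO 0.5% final.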
HPGD inh: qHTS Assay for Inhibitors of HPGD (15-Hydroxyprostaglandin Dehydrogenase); 15-hydroxyprostaglandin dehydrogenase [NAD(+)] (Homo sapiens), P15428; 150,000 compounds, 4.3% hits; purified HPGD, NADH fluorescence kinetic, PGE2 substrate; AID 894, 2007; Potency, µM, hits mostly inhibitors
Target sequence (P15428 whole entry, looked up): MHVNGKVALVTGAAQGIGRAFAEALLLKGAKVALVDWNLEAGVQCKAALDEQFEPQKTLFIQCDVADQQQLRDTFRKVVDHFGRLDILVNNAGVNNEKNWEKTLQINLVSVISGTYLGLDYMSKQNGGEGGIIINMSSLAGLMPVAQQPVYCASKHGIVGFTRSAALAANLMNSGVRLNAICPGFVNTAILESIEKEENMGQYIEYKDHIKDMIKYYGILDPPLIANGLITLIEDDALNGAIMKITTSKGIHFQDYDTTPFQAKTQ
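20 nM HPGD preincubated 15 min at room temperature with compound in 50 mM Tris-HCl pH 8, 0.01% Tween 20. Started with 1 mM NAD+ and 30 uM prostaglandin E2; NADH fluorescence (360/450 nm) read 5 times over 30-s intervals, last minus first.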
Hits are given with their value; n = inactive; u = inconclusive; x = not tested or not shown; ! = not active in a repeat; [ ] = another dose, or the depositor's remark. Hits are enriched below; roughly 9.2% of the tested compounds scored in any of these assays. Unless noted, the call rests on the fitted dose curve; in most records, active means well fitted inhibition curve with a large enough effect (not every such curve was filed as active); inconclusive means small, poorly fitted or top-dose-only effect, or another doubt; inactive means no such curve, though single readings can be large or run the other way.

SMILES	JMJD2E inh	HTT aggregate	HTT ATP protect	ALDH1A1 inh	LMNA splice mod	HPGD inh
O=c1cc(-c2ccccc2)oc2ccccc12	x	x	n	n	x	8.9µM
O=c1c2c3c(sc2nc(N2CCNCC2)n1-c1cccc(Cl)c1)CCCCC3	n	n[9.22 µM]	n[10 µM]	x	x	x
Cc1nc2ccccc2c(=O)n1/N=C/c1c(O)ccc2oc3c(c12)CCCC3	n	u	n[10 µM]	n	n	n
COc1ccc(O[C@H]2C=C[C@@H](c3ccccc3)O[C@@H]2COC(=O)CC/C(C)=N/OC[C@@H](O)COCc2ccco2)cc1	n	n	x	10µM	u	n
O=C(CSc1ccccn1)N1CCc2ccccc21	n	n	n	u	u	x
NS(=O)(=O)c1ccc(CCNC(=O)CSc2nc3ccccc3c(=O)n2CCC(=O)N2CCCCC2)cc1	n	n	n	7.9µM	x	x
COc1cccc(CC2(CO)CCCN(Cc3ccc(CO)o3)C2)c1 (stereo not given)	n	n	n	n	x	x
Cc1ccc(NC(=O)CCNS(=O)(=O)c2cccc3nonc23)cc1Cl	n	n	n	u	n	x
CCn1cc(C(=O)OCC(=O)c2cc(C)n(-c3ccccc3)c2C)c(=O)c2ccc(C)nc21	n	n	n[10 µM]	n	n	n
C/C(Cn1cnc([N+](=O)[O-])n1)=N/NC(=O)COc1ccccc1Cl	n	n	n[10 µM]	14.1µM	n	n
CC(C)c1ccc(N2C(=O)N(Cc3ccccc3Cl)c3ccccc3S2(=O)=O)cc1	x	x	x	x	n	x
COc1ccc(C)cc1-n1nnnc1SCC(=O)NC(=O)NCc1ccco1	n	n	n[10 µM]	12.6µM	n	n
Cc1ccc(C(=O)Oc2ccccc2N2C(=O)C3CCCCC3C2=O)cc1 (stereo not given)	n	n	n	n	n	n
CCCCn1c2c(c(=N)c3c1CCC3)CCC2	n	u	n[0.074 µM]	n	u	n
COc1ccc(C(=O)N/N=C\c2coc3ccccc3c2=O)cc1	n	n[9.22 µM]	n[10 µM]	3.55µM	x	x
CC(C)CCN1CCN(Cc2cccc3cccnc23)CC1CCO (stereo not given)	n	n[9.22 µM]	n[10 µM]	n	u	x
Oc1ccccc1/C=N/NC(=S)NC1CC2C=CC1C2 (stereo not given)	25µM	n[9.22 µM]	n[10 µM]	25µM	u	x
COc1ccc(CNC(=O)CSCc2c(F)cccc2Cl)cc1	n	n[9.22 µM]	n[10 µM]	2.24µM	x	x
COc1ccc(NC(=S)N2CCC(C(=O)c3ccc(F)cc3)CC2)c(OC)c1	n	n	n	n	n	x
Cc1noc(C)c1COc1cccc(C(=O)Nc2ccc(OCc3ccccc3)cc2)c1	n	n	n	n	n	n
COc1ccc(/C=N/NC(=O)CCn2cnc(-c3ccccc3)c2-c2ccccc2)cc1OC	n	n	n[10 µM]	28µM	u	n
Cc1nc(CC(C)C)cc(C(=O)N2CCCC(CNS(=O)(=O)c3cccs3)C2)n1 (stereo not given)	n	n[9.22 µM]	n[10 µM]	n	u	x
CC(=O)CSc1nnc2cc(C)c3ccccc3n12	u	n	n[10 µM]	n	n	x
Cc1nn(CC(=O)N2c3ccccc3NC(=O)C2(C)C)c(C)c1[N+](=O)[O-]	n	n	n	n	n	x
COC(=O)[C@@H]1CCCN1C(=O)CCc1nnc(CCc2c[nH]c3ccccc23)o1	n	n[9.22 µM]	n[10 µM]	n	x	x
SMILES	JMJD2E inh	HTT aggregate	HTT ATP protect	ALDH1A1 inh	LMNA splice mod	HPGD inh
Cc1ccnc(NC(=O)c2ccc3c(c2)C(=O)N(CC2CCCO2)C3=O)c1 (stereo not given)	n	n	n	u	n	x
Brc1ccccc1-c1nnc2sc(Cc3ccccc3)nn12	n	u	n[10 µM]	n	n	16µM
CCOC(=O)c1c(C)c(C(=O)NCc2ccccc2OC)c(C)n1C	n	n	n	n	n	n
O=C(Cc1ccccc1[N+](=O)[O-])NCc1ccc2c(c1)OCO2	n	n	n[10 µM]	n	n	n
NC(=O)c1ccc(-n2nnnc2Oc2ccccc2)cc1	n	n	n	n	n	n
O=C(CN(Cc1ccco1)C(=O)CNS(=O)(=O)c1ccccc1)NCc1ccccc1	n	n	n[10 µM]	14µM	n	n
CC(C)Cc1cc(C(=O)Nc2sc3c(c2C#N)CCCC3)no1	n	n	n	17.8µM	u	28.2µM
COc1ccc(C(=O)c2ccccc2)c2c(O)ccc(C(=O)c3ccccc3)c12	n	3.5µM	n	n	u	n
CCCCCCN(C(=O)CCCCCN1C(=O)NC(c2ccc(-c3ccccc3)cc2)C(C(=O)OCc2ccccc2)=C1C)C(C)C(=O)NCCCC (stereo not given)	35.5µM!	n	n	n	u	n
CC1(OC(=O)CCc2ccccc2)C(=O)C=C2C=C(c3ccc(C#N)cc3)N(Cc3ccccc3)C=C2C1=O (stereo not given)	16µM	n[9.22 µM]	n[10 µM]	u	n[9.22 µM]	n
O=C(O)c1[nH]c2ccc(Cl)cc2c1CCN1C(=O)c2ccccc2C1=O	n	n[9.22 µM]	n[10 µM]	x	x	x
O=C(CSc1ccccc1)Nc1nccs1	n	n	n[10 µM]	n	n	x
COc1ccc(C(=O)N2CCC3(CCCN(CC(C)C)C3)CC2)cc1	x	x	n	n	x	n
N#CCCN1CCN(C2=NC(=O)C(=C3CCCCC3)S2)CC1	n	n	n[10 µM]	1.3µM	u	u
CC1Cc2ccccc2N1CC(=O)NC(c1ccccc1)c1ccccc1 (stereo not given)	n	n	n[1.9 µM]	u	n	n
Cc1onc(-c2ccccc2Cl)c1C(=O)NC(=S)Nc1ccc(C(C)C)cc1	u	n[9.22 µM]	n[10 µM]	20µM	n	x
Cc1cc(/C=C2/NC(=O)NC2=O)c(C)n1-c1ccc(C#N)cc1	u	n	n	u	x	x
CC(C)N(Cc1nc(-c2ccccc2)no1)C(=O)c1ccc(Br)o1	n	n	n[0.074 µM]	10µM	n	n
O=C(CSc1ncnc2ccccc12)c1ccco1	n	n	n	11.2µM	x	x
COc1ccc2c(c1)c(CC(=O)O)c(C)n2Cc1ccc(Cl)cc1	n	x	n[1.9 µM]	25µM	u	n
O=C(O)c1ccc(COc2ccccc2Cl)cc1	n	n	n	n	n	13µM
C=CCSC1=C(C#N)C2(CCCCC2)C(C#N)C(=O)N1 (stereo not given)	n	n	n	2.51µM	n	n
O=C(C[n+]1ccccc1)Nc1ccccc1Br	n	n[9.22 µM]	n[10 µM]	1.78µM	x	x
CC1(C)CC(=O)C=C(Nc2cc(-c3ccccc3)[nH]n2)C1	n	n	n	4.47µM	n	n
CCOc1cc(CNCCSc2nnnn2C)cc(Br)c1OCc1ccccc1F	n	n	n	u	n	n
CC(=O)OC1CC2C(C)(C)C(O)C=C[C@@]2(C)C2CC[C@@]3(C)C(c4ccoc4)OC(=O)C4OC43[C@]12C (stereo not given in full)	n	x	x	n	n	n
COCC(=O)N1CCC[C@@]2(CCN(C(=O)Nc3ccccc3)C2)C1	x	x	n	n	x	n
Cc1c(NC(=S)N/N=C\c2ccccc2O)c(=O)n(-c2ccccc2)n1C	u	u	n[10 µM]	n	n	u
